# Results: PubChem BioAssay (Tox21)
# Results filed as inconclusive are left out. A call without a number means that no potency is given here. The source made the active and inactive calls. Calls follow the shape of the dose curve; as a rule, active = well fitted inhibition curve with a large enough effect in the repeat runs; inconclusive = weak or mixed curves; inactive = no such curve, though single readings can be large or run the other way.
# Target: Cytochrome P450 2D6 (Homo sapiens) (UniProt P10635)
# Sequence (P10635 whole entry, looked up): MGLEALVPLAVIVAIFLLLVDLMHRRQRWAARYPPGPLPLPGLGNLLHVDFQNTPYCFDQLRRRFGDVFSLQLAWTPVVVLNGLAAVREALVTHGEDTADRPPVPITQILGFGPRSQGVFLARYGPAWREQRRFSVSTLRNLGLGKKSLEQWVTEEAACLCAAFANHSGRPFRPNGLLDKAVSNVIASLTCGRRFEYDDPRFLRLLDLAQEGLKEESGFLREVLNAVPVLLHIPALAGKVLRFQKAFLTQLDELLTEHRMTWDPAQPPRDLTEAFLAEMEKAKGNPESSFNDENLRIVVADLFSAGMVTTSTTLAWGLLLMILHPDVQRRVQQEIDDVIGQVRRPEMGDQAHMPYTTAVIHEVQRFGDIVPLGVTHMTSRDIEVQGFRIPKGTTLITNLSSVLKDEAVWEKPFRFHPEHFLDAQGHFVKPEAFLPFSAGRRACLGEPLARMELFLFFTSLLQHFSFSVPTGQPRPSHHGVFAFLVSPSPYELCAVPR
# Experiment: Cytochrome P450 Family 2 Subfamily D Member 6 (CYP2D6) small molecule antagonists: luciferase reporter qHTS assay (AID 1671196); also: nearly all actives have a fitted effect of over 50% in size
# Conditions: P450-Glo CYP2D6 enzyme assay, luciferin luminescence, 1 h; series mostly up to 115 µM
# Text: U.S. Tox21 Program National Center for Advancing Translational Sciences [NCATS] U.S. Environmental Protection Agency [EPA] National Institutes of Environmental Health Sciences [NIEHS] National Toxicology Program [NTP] U.S. Food and Drug Administration [FDA] Tox21 Assay Overview: Cytochrome P450 (CYP) enzymes are membrane-bound hemeproteins that play a key role in metabolism of drugs and xenobiotics. Evaluation of the effect of chemicals on CYP isozymes is useful to minimize the adverse drug reactions and toxicities in drug development process. Tox21 chemicals were tested for their effect on CYP enzyme activities by using P450-Glo (TM) screening systems (Promega Corporation, Madison, WI). These systems provide a luminescent method containing proluciferin substrates and are converted to luciferin products by CYP isozymes. The luciferin products formed are detected with a luciferin detection reagent, and the amount of light produced is proportional to CYP activity. P450-Glo (TM) CYP2D6 screening system (Catalog. No. V9890) was used to detect the compounds that interfere in CYP2D6 activity.
# Tox21 Assay Protocol Summary: Two ul of enzyme-substrate mix was dispensed into medium binding white/solid 1536-well plates (Greiner Bio-One North America Inc., Monroe, NC) using a BioRaptr Flying Reagent Dispenser (FRD, Beckman Coulter, Brea, CA). […] The assay plates were incubated at room temperature for 10 min. Then 2 ul of NADPH regeneration solution was added to each well of the assay plates using an FRD and incubated at room temperature for 1 h. The reaction was stopped by adding 4 ul of detection reagent using an FRD and after 20 min incubation at room temperature the luminescence signal was measured using a ViewLux plate reader (Perkin Elmer, Shelton, CT). Data were expressed as relative luminescence units.
# Potency is read from the fitted curve at half-maximal effect.
row,SMILES,Potency
1,CC(C)(C)OC(=O)c1ncn2c1[C@@H]1CCCN1C(=O)c1c(Br)cccc1-2,inactive
2,Nc1cnn(-c2ccccc2)c(=O)c1Cl,inactive
3,CC(Cl)(Cl)[N+](=O)[O-],inactive
4,C=CC1CC=CCC1 (stereo not given),inactive
5,N#CCNCC#N,inactive
6,CCC#N,inactive
7,Cc1ncc2n1-c1ccc(Cl)cc1C(c1ccccc1F)=NC2,inactive
8,O=C(Nc1ccccc1)N(Cc1ccc(Cl)cc1)C1CCCC1,12.6 µM (active)
9,COC(=O)c1ccccc1S(=O)(=O)NC(=O)N(C)c1nc(C)nc(OC)n1,inactive
10,COC(=O)C(c1ccccc1)C1CCCCN1 (stereo not given),22.5 µM (active)
11,CC(C)COP(=O)(OCC(C)C)OCC(C)C,inactive
12,CN1C[C@@H](NS(=O)(=O)N(C)C)C[C@@H]2c3cccc4c3c(cn4C)C[C@H]21,inactive
13,Nc1n[nH]c(N)n1,inactive
14,BrCCCCCCBr,inactive
15,CCCCCCI,inactive
16,CC1(C)CON(Cc2ccccc2Cl)C1=O,inactive
17,CCC1(c2ccccc2)C(=O)N=C(O)NC1=O (stereo not given),inactive
18,CC(CC(C#N)(c1ccccc1)c1ccccc1)N(C)C (stereo not given),11.2 µM (active)
19,NC(=O)c1cc([N+](=O)[O-])cc([N+](=O)[O-])c1,inactive
20,CN1CCC(N(Cc2ccccc2)c2ccccc2)CC1,0.309 µM (active)

row,SMILES,Potency
1,CCN(Cc1ccc(Cl)nc1)/C(=C/[N+](=O)[O-])NC,inactive
2,CC1CCCCC1NC(=O)Nc1ccccc1 (stereo not given),71 µM (active)
3,CC1=NNC(=O)N(/N=C/c2cccnc2)C1,inactive
4,Cc1ncsc1CCCl,inactive
5,CCCSC(=O)N(CCC)CCC,inactive
6,CCCCN(CCCCO)N=O,inactive
7,O=[N+]([O-])c1cccc2c([N+](=O)[O-])cccc12,11.3 µM (active)
8,C=C(C)CN(CC)c1c([N+](=O)[O-])cc(C(F)(F)F)cc1[N+](=O)[O-],inactive
9,COC(C)(C)C,inactive
10,CCCCc1c(C)nc(NCC)[nH]c1=O,inactive
11,CC(C)(C)NCC(O)c1cc(Cl)c(N)c(Cl)c1 (stereo not given),15.5 µM (active)
12,C=CCC1=C(C)[C@@H](OC(=O)[C@@H]2[C@@H](C=C(C)C)C2(C)C)CC1=O,35.6 µM (active)
13,COc1cccc2c1cc([N+](=O)[O-])c1c(C(=O)O)cc3c(c12)OCO3,inactive
14,Clc1cccc(N2CCNCC2)c1,5.49 µM (active)
15,CC(C)(C)C(=O)C(Oc1ccc(Cl)cc1)n1cncn1 (stereo not given),inactive
16,CCOc1nc(C(Cl)(Cl)Cl)ns1,inactive
17,Cc1cc(C)nc(Nc2ccccc2)n1,inactive
18,C[C@@H]1CN(C2CCC(C#N)(c3ccc(F)cc3)CC2)CC[C@]1(C(=O)O)c1ccccc1 (stereo not given in full),1.55 µM (active)
19,CCSC(=O)N(CC)C1CCCCC1,inactive
20,CSc1nc(N=[N+]=[N-])nc(NC(C)C)n1,inactive
